# Measured values as given in PubChem BioAssay (Tox21).
# Values joined by “and” are separate entries in the source; they are usually repeats but may differ in a detail not shown here. Equal entries are not always repeated. Records with an inconclusive call do not appear. Entries that show only a call come without a potency. The source holds several records for some structures; these can differ, active in one and inactive in another. Active and inactive are the calls of the source. Calls come from the whole dose curve; as a rule, active = well fitted curve in the direction sought with a large enough effect in the repeat runs; inconclusive = weak or mixed curves; inactive = no such curve, though single readings can be large; an effect the other way counts as inactive or inconclusive.
# Legend:
# [1] = A CellTox Green Cytotoxicity Assay to monitor cytotoxicity in HEK293 cells - 32 hour (AID 1224881); note: nearly all actives have a fitted effect of over 40% in size; note: potency is the fitted concentration of half-maximal effect
# Outline: (§1)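 Nonlytic real-time cytotoxicity: HEK293 + CellTox Green reagent plated, 5 h preincubation, pintool compound addition (23 nL in DMSO), 37 C for 40 h, fluorescence measured at successive time points.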
# [2] = A CellTox Green Cytotoxicity Assay to monitor cytotoxicity in HepG2 cells - 0 hour (AID 1224882); note: nearly all actives have a fitted effect of over 35% in size; note: potency is the fitted concentration of half-maximal effect
# Outline: (§2)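 Read-out is fluorescence of a cyanine dye excluded from live cells that stains DNA of dead HepG2 cells, with signal proportional to cytotoxicity. Plates were read at 0, 8, 16, 24, 32 and 40 h after compound addition.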
# [3] = A CellTox Green Cytotoxicity Assay to monitor cytotoxicity in HEK293 cells - 8 hour (AID 1224884); note: nearly all actives have a fitted effect of over 35% in size; note: potency is the fitted concentration of half-maximal effect
# Outline: as §1
# [4] = qHTS RealTime-Glo MT Cell Viability Assay in HepG2 cells - 16 hour (AID 1224885); note: nearly all actives have a fitted effect of over 50% in size; note: potency is the fitted concentration of half-maximal effect
# Outline: (§3)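 Cell number in HepG2 cultures estimated from NanoLuc luminescence generated by metabolic reduction of a prosubstrate by living cells. The homogeneous, nonlytic format allowed repeated reads at 0, 8, 16, 24, 32 and 40 h of compound exposure.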
# [5] = qHTS RealTime-Glo MT Cell Viability Assay in HEK293 cells - 24 hour (AID 1224886); note: nearly all actives have a fitted effect of over 50% in size; note: potency is the fitted concentration of half-maximal effect; for activity change, negative = cytotoxicity: top concentration of the series differs between compounds
# Outline: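 Homogeneous bioluminescent viability format in HEK293 cells (600 cells/well). Following 5 h at 37 C/5% CO2, 23 nL compound was pintooled; the signal was measured repeatedly during 40 h incubation.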
# [6] = qHTS RealTime-Glo MT Cell Viability Assay in HEK293 cells - 8 hour (AID 1224887); note: nearly all actives have a fitted effect of over 50% in size; note: potency is the fitted concentration of half-maximal effect; for activity change, negative = cytotoxicity: top concentration of the series differs between compounds
# Outline: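 Cells were seeded together with NanoLuc luciferase and a prosubstrate that viable cells reduce to a luciferase substrate. After a 5 h incubation at 37 C/5% CO2, compounds were added and luminescence was measured repeatedly during 40 h of treatment.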
# [7] = A CellTox Green Cytotoxicity Assay to monitor cytotoxicity in HEK293 cells - 16 hour (AID 1224888); note: nearly all actives have a fitted effect of over 35% in size; note: potency is the fitted concentration of half-maximal effect
# Outline: as §1
# [8] = qHTS RealTime-Glo MT Cell Viability Assay in HepG2 cells - 0 hour (AID 1224889); note: nearly all actives have a fitted effect of over 50% in size
# Outline: as §3
# [9] = A CellTox Green Cytotoxicity Assay to monitor cytotoxicity in HepG2 cells - 8 hour (AID 1224890); note: nearly all actives have a fitted effect of over 45% in size; note: potency is the fitted concentration of half-maximal effect
# Outline: as §2
# [10] = A CellTox Green Cytotoxicity Assay to monitor cytotoxicity in HepG2 cells - 32 hour (AID 1224883); note: nearly all actives have a fitted effect of over 50% in size; note: potency is the fitted concentration of half-maximal effect
# Outline: as §2
smiles,measurement,setting,value
COc1ccccc1N1CCNCC1,Potency,[1],inactive
same,Potency,[2],inactive
same,Potency,[3],inactive
same,Potency,[4],inactive
same,Potency,[5],inactive
same,Potency,[6],inactive
same,Potency,[7],inactive
same,outcome,[8],inactive
same,Potency,[9],inactive
CN(C)N,Potency,[2],inactive
same,Potency,[4],inactive
same,Potency,[5],inactive
same,Potency,[6],inactive
same,outcome,[8],inactive
same,Potency,[9],inactive
O=[N+]([O-])c1cc(Cl)c(Cl)cc1Cl,Potency,[2],inactive
same,Potency,[10],inactive
same,Potency,[3],inactive
same,Potency,[4],inactive
same,Potency,[6],inactive
same,Potency,[7],inactive
same,outcome,[8],inactive
same,Potency,[9],inactive
CC(=O)OC(c1ccccc1)C(Cl)(Cl)Cl (stereo not drawn),Potency,[1],19.5 µM (active)
same,Potency,[10],24.5 µM (active)
same,Potency,[3],19.5 µM (active)
same,Potency,[4],inactive
same,Potency,[5],inactive
same,Potency,[6],inactive
same,outcome,[8],inactive
same,Potency,[9],24.5 µM (active)
CCCCCCCCCCCCN=C(N)N,cytotoxicity increase,[1],11.7% [at 2.72 µM] (inactive)
same,cytotoxicity,[2],-4.6% [at 2.72 µM] (inactive)
same,cytotoxicity increase,[3],4.34% [at 2.72 µM] (inactive)
same,"activity change, negative = cytotoxic",[4],-5.38% [at 2.72 µM] (inactive)
same,activity change,[7],"7.85% [at 2.72 µM, stronger effect = higher value] (inactive)"
same,"activity change, negative = cytotoxicity",[8],5.28% [at 2.72 µM] (inactive)
same,cytotoxicity increase,[9],-0.515% [at 2.72 µM] (inactive)
CC(Cc1ccccc1)NCc1ccccc1Cl (stereo not drawn),Potency,[2],inactive
same,Potency,[3],inactive
same,Potency,[4],inactive
same,Potency,[6],inactive
same,Potency,[7],inactive
same,outcome,[8],inactive
same,Potency,[9],inactive
CC(Oc1cc(Cl)c(Cl)cc1Cl)C(=O)O (stereo not drawn),Potency,[1],inactive
same,Potency,[2],inactive
same,Potency,[3],inactive
same,Potency,[4],inactive
same,Potency,[6],inactive
same,outcome,[8],inactive
same,Potency,[9],inactive
CCC(=O)O[C@@H]1C=C2CCC3C(CCC4(C)C3CC[C@@H]4OC(=O)CC)C2CC1 (stereo partly drawn),Potency,[2],inactive
same,Potency,[10],inactive
same,Potency,[3],inactive
same,Potency,[4],inactive
same,Potency,[5],inactive
same,Potency,[7],inactive
same,outcome,[8],inactive
[Cl-].[Cl-].[Hg+2],Potency,[1],21.8 µM (active) and 6.92 µM (active)
same,Potency,[2],inactive
same,Potency,[3],inactive and 15.5 µM (active)
same,Potency,[4],48.8 µM (active) and 3.89 µM (active)
same,Potency,[6],43.5 µM (active) and 3.47 µM (active)
same,Potency,[7],38.7 µM (active) and 11 µM (active)
same,Potency,[9],48.8 µM (active) and 4.9 µM (active)
O=C(CCl)CCl,Potency,[2],inactive
same,Potency,[10],22.7 µM (active)
same,Potency,[3],inactive
same,Potency,[4],inactive
same,Potency,[5],18 µM (active) and 19.5 µM (active)
same,Potency,[6],inactive
same,Potency,[7],inactive
same,outcome,[8],inactive
same,Potency,[9],inactive
C[N+](C)(C)CCOC(=O)C(O)(c1ccccc1)c1ccccc1,Potency,[1],inactive
same,Potency,[2],inactive
same,Potency,[3],inactive
same,Potency,[4],inactive
same,Potency,[6],inactive
same,outcome,[8],inactive
same,Potency,[9],inactive
Cc1ccccc1,Potency,[1],inactive
same,Potency,[2],inactive
same,Potency,[3],inactive
same,Potency,[4],inactive
same,Potency,[5],inactive
same,Potency,[6],inactive
same,outcome,[8],inactive
same,Potency,[9],inactive
Cc1nnc(-c2ccccc2)c(=O)n1N,Potency,[1],inactive
same,Potency,[2],inactive
same,Potency,[3],inactive
same,Potency,[4],inactive
same,Potency,[6],inactive
same,Potency,[7],inactive
same,outcome,[8],inactive
same,Potency,[9],inactive
CC(O)CN1CCN(CC(=O)[O-])CCN(CC(=O)[O-])CCN(CC(=O)[O-])CC1.[Gd+3] (stereo not drawn),Potency,[1],inactive
same,Potency,[2],inactive
same,Potency,[3],inactive
same,Potency,[4],inactive
same,Potency,[5],inactive
same,Potency,[6],inactive
same,Potency,[7],inactive
same,outcome,[8],inactive
same,Potency,[9],inactive
COc1ccc(C(O)(c2cncnc2)C2CC2)cc1 (stereo not drawn),Potency,[1],inactive
same,Potency,[2],inactive
same,Potency,[3],inactive
same,Potency,[4],inactive
same,Potency,[6],inactive
same,Potency,[7],inactive
same,outcome,[8],inactive
same,Potency,[9],inactive
O=C(NC(=O)c1cc(F)c(F)cc1Cl)Nc1cc(F)ccc1N1CCC(C(=O)O)CC1,Potency,[1],inactive
same,Potency,[10],inactive
same,Potency,[3],inactive
same,Potency,[4],inactive
same,Potency,[6],inactive
same,Potency,[7],inactive
same,outcome,[8],inactive
C#C[C@]1(O)CC[C@H]2[C@@H]3CCC4=CC(=O)CCC4=C3C=C[C@@]21CC,Potency,[1],inactive
same,Potency,[2],inactive
same,Potency,[3],inactive
same,Potency,[4],inactive
same,Potency,[6],inactive
same,outcome,[8],inactive
same,Potency,[9],inactive
COC(=O)Cc1ccccc1,Potency,[1],inactive
same,Potency,[2],inactive
same,Potency,[3],inactive
same,Potency,[4],inactive
same,Potency,[5],inactive
same,Potency,[6],inactive
same,Potency,[7],inactive
same,outcome,[8],inactive
same,Potency,[9],inactive
CCCC[P+](CC)(CCCC)CCCC (tested in a mixture with another compound),Potency,[2],inactive
same,Potency,[10],inactive
same,Potency,[3],inactive
same,Potency,[4],inactive
same,Potency,[6],inactive
same,outcome,[8],inactive
same,Potency,[9],inactive
C[C@H]1[C@@H]2Cc3ccc(O)cc3[C@@]1(C)CCN2C,Potency,[1],inactive
same,Potency,[2],inactive
same,Potency,[3],inactive
same,Potency,[4],inactive
same,Potency,[6],inactive
same,Potency,[7],inactive
same,outcome,[8],inactive
same,Potency,[9],inactive
O=[N+]([O-])/C=C/c1ccccc1,Potency,[2],inactive
same,Potency,[10],17.7 µM (active)
same,Potency,[3],inactive
same,Potency,[4],49.8 µM (active) and 21.9 µM (active)
same,Potency,[5],6.27 µM (active) and 13.8 µM (active)
same,Potency,[6],14 µM (active) and 15.5 µM (active)
same,Potency,[7],inactive
same,outcome,[8],inactive
CC(C)CCON=O,Potency,[2],inactive
same,Potency,[10],inactive
same,Potency,[3],inactive
same,Potency,[4],inactive
same,Potency,[5],inactive
same,Potency,[6],inactive
same,outcome,[8],inactive
same,Potency,[9],inactive
C=CCc1ccc(OC(=O)Cc2ccccc2)c(OC)c1,Potency,[1],inactive
same,Potency,[2],inactive
same,Potency,[3],inactive
same,Potency,[4],inactive
same,Potency,[6],inactive
same,Potency,[7],inactive
same,outcome,[8],inactive
same,Potency,[9],inactive
O=C(Cc1ccccc1)OCCc1ccccc1,Potency,[1],inactive
same,Potency,[2],inactive
same,Potency,[3],inactive
same,Potency,[4],inactive
same,Potency,[6],inactive
same,outcome,[8],inactive
same,Potency,[9],inactive
C=CCN1C[C@H](C)N([C@H](c2ccc(C(=O)N(CC)CC)cc2)c2cccc(OC)c2)C[C@H]1C,Potency,[2],inactive
same,Potency,[3],inactive
same,Potency,[4],inactive
same,Potency,[6],inactive
same,Potency,[7],inactive
same,outcome,[8],inactive
same,Potency,[9],inactive
CC(C)(C)c1ccc(CCOc2ncnc3ccccc23)cc1,Potency,[1],inactive
same,Potency,[2],inactive
same,Potency,[3],inactive
same,Potency,[4],inactive
same,Potency,[5],inactive
same,Potency,[6],inactive
same,outcome,[8],inactive
same,Potency,[9],inactive
O=C(O)C(F)(F)C(F)(F)C(F)(F)C(F)(F)C(F)(F)C(F)(F)C(F)(F)C(F)(F)F,Potency,[1],inactive
same,Potency,[2],inactive
same,Potency,[3],inactive
same,Potency,[5],inactive
same,Potency,[6],inactive
same,Potency,[7],inactive
same,Potency,[9],inactive
CCCN(CCC)c1c([N+](=O)[O-])cc(C(C)C)cc1[N+](=O)[O-],Potency,[1],inactive
same,Potency,[2],inactive
same,Potency,[3],inactive
same,Potency,[4],inactive
same,Potency,[5],inactive
same,Potency,[6],inactive
same,outcome,[8],inactive
same,Potency,[9],inactive
OCC1CO1 (stereo not drawn),Potency,[1],inactive
same,Potency,[3],44.4 µM (active) and inactive
same,Potency,[4],inactive
same,Potency,[5],inactive
same,Potency,[6],inactive
same,Potency,[7],inactive
same,outcome,[8],inactive
CC(C)(C)CC(C)(C)c1ccc(O)cc1,Potency,[1],12.3 µM (active) and 19 µM (active)
same,Potency,[2],inactive
same,Potency,[3],15.5 µM (active) and 12 µM (active)
same,Potency,[4],34.7 µM (active)
same,Potency,[5],inactive
same,Potency,[6],34.7 µM (active)
same,outcome,[8],inactive
same,Potency,[9],17.4 µM (active) and 10.7 µM (active)
C=CCSSCC=C,Potency,[1],inactive
same,Potency,[2],inactive
same,Potency,[3],54.9 µM (active)
same,Potency,[4],inactive
same,Potency,[5],inactive
same,Potency,[6],inactive
same,Potency,[7],inactive
same,outcome,[8],inactive
same,Potency,[9],inactive
CCCN(CCC)C(=O)Cc1c(-c2ccc(Cl)cc2)nc2ccc(Cl)cn12,Potency,[1],inactive
same,Potency,[2],inactive
same,Potency,[3],inactive
same,Potency,[4],inactive
same,Potency,[5],5.35 µM (active)
same,Potency,[6],5.35 µM (active)
same,Potency,[7],inactive
same,outcome,[8],inactive
same,Potency,[9],inactive
Nc1ccccc1C(=O)OCCc1ccccc1,Potency,[1],21.9 µM (active)
same,Potency,[2],inactive
same,Potency,[3],inactive and 34.7 µM (active)
same,Potency,[4],inactive
same,Potency,[5],21.9 µM (active)
same,Potency,[6],21.9 µM (active)
same,outcome,[8],inactive
same,Potency,[9],inactive and 24.5 µM (active)
CCCN(CCOc1c(Cl)cc(Cl)cc1Cl)C(=O)n1ccnc1,Potency,[1],inactive
same,Potency,[2],inactive
same,Potency,[3],inactive
same,Potency,[4],inactive
same,Potency,[5],22.3 µM (active) and 27.5 µM (active)
same,Potency,[6],44.6 µM (active) and 27.5 µM (active)
same,Potency,[7],inactive
same,Potency,[9],inactive
CCOP(=S)(OCC)Oc1ccc(S(C)=O)cc1 (stereo not drawn),Potency,[1],inactive
same,Potency,[2],inactive
same,Potency,[3],inactive
same,Potency,[4],inactive
same,Potency,[5],inactive
same,Potency,[6],inactive
same,Potency,[9],inactive
CN1CC[C@]23c4c5ccc(O)c4O[C@H]2[C@@H](O)C=C[C@H]3[C@H]1C5,Potency,[1],inactive
same,Potency,[3],inactive
same,Potency,[4],inactive
same,Potency,[5],inactive
same,Potency,[6],inactive
same,Potency,[7],inactive
same,outcome,[8],inactive
same,Potency,[9],inactive
COc1cc(C[C@@H](C)N)c(OC)cc1Br,Potency,[1],inactive
same,Potency,[2],inactive
same,Potency,[3],inactive
same,Potency,[4],inactive
same,Potency,[5],inactive
same,Potency,[6],inactive
same,Potency,[7],inactive
same,Potency,[9],inactive
O=C(O)C(F)(F)C(F)(F)C(F)(F)C(F)(F)C(F)(F)F,Potency,[1],inactive
same,Potency,[2],inactive
same,Potency,[3],inactive
same,Potency,[4],inactive
same,Potency,[5],inactive
same,Potency,[6],inactive
same,Potency,[7],inactive
same,outcome,[8],inactive
same,Potency,[9],inactive
COc1ccc(C(=O)c2c(C)n(CCN3CCOCC3)c3ccccc23)cc1,Potency,[1],inactive
same,Potency,[2],0.952 µM (active)
same,Potency,[3],inactive
same,Potency,[4],inactive
same,Potency,[6],inactive
same,Potency,[7],inactive
same,outcome,[8],inactive
same,Potency,[9],1.07 µM (active)
